Shown are actives, neighbours in structure and some others; about 2.4% of the full set was active somewhere.
NTMT1 inhibitor: Primary qHTS for Inhibitors of N-terminal methyltransferase 1 (NTMT1): MTaseGlo Assay. NTMT1 MTase-Glo SAH luminescence, purified enzyme. Potency, µM (doses to about 114 µM), hits mostly inhibitors. N-terminal Xaa-Pro-Lys N-methyltransferase 1 (Homo sapiens), Q9BV86. actives 2.5% (n = 59,000). AID 1645870, 2021; also: nearly all actives have a fitted effect of over 65% in size
Target sequence (Q9BV86 whole entry, looked up): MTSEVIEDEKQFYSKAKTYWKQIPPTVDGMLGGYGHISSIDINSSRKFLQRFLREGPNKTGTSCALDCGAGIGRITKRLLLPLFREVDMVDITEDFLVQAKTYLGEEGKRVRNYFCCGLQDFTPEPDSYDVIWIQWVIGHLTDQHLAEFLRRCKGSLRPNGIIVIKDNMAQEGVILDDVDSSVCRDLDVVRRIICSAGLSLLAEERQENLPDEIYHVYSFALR
HTT-AS promoter: Primary qHTS for Identification of Small Molecule Activators of Huntingtin-Antisense Promoter Activity. HEK293 HTT-AS promoter firefly luciferase reporter, 24 h; response scale: percent change from vehicle, -100% = no light. Potency, µM (series often up to 57.5 µM), hits mostly activators. AID 1508624, 2021. actives 0.24% (n = 48,000); also: nearly all actives have a fitted effect of over 55% in size
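Firefly luciferase signal from promoter-reporter HEK293 cells was scaled between vehicle (0%) and zero RLU (-100%). Compounds were tested at final concentrations of up to 57.5 uM over 24 h at 37 degrees C. PTC124 at 50 uM final served as control inhibitor.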
HTT promoter inh: Primary qHTS for Identification of Small Molecule Inhibitors of Huntingtin Promoter Activity. HEK293 HTT promoter firefly luciferase reporter, 24 h. Potency, µM (doses to about 57.5 µM), actives largely listed as inhibitors. actives 0.93% (n = 48,000). AID 1508623, 2021; also: nearly all actives have a fitted effect of over 50% in size
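HEK293 luciferase promoter-reporter cells (2,500/well) plated 24 h, then compounds added at up to 57.5 uM final for 24 h at 37 °C. Firefly luminescence by Dual-Glo, normalized to vehicle (0%) and zero RLU (-100%).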
NNMT counter: Counterscreen qHTS for Inhibitors of N-terminal methyltransferase 1 (NTMT1): NNMT MTaseGlo assay | shares compounds with NTMT1 inhibitor | NNMT MTase-Glo luminescence, SAH detection | Potency, µM (doses to about 57.1 µM), most hits filed as inhibitors | actives 10% (n = 120) | AID 1645878, 2021
Target sequence (P40261 whole entry, looked up): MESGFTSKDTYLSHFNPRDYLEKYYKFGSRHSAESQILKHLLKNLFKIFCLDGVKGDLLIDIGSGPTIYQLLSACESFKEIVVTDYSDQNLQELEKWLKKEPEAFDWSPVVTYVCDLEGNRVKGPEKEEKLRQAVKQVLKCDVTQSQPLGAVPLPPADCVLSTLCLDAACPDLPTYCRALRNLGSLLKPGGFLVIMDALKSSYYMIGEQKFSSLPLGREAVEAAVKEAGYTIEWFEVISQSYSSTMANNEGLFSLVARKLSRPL
A number is an active result; – = inactive; ? = inconclusive; · = no result given; ! = repeats disagree; [ ] = another dose, or the depositor's remark. Calls follow the shape of the dose curve; as a rule, active = well fitted curve in the direction sought with a large enough effect; inconclusive = small, poorly fitted or top-dose-only effect, or another doubt; inactive = no such curve, though single readings can be large; an effect the other way counts as inactive or inconclusive.

SMILES | NTMT1 inhibitor | HTT-AS promoter | HTT promoter inh | others
C[C@]12CC[C@@H](O[C@@H]3O[C@H](CO)[C@@H](O)[C@H](O)[C@H]3O)C[C@@]1(O)CCC1C2CC[C@]2(C)[C@@H](C3=CC(=O)OC3)CC[C@]12O (stereo not given in full) | – | · | ·
CCOc1ccc(CCNC(=O)c2cc3cccnc3n2Cc2cccc(C)c2)cc1OCC | – | · | ·
c1cc2c(cc1C1OC[C@@H]3C(c4ccc5c(c4)OCO5)OC[C@H]13)OCO2 (stereo not given in full) | – | · | ·
COC1CC(OC2CCC3(C=O)C(CCC4C3CCC3(C)C(C5=CC(=O)OC5)CCC43O)C2)OC(C)C1O (stereo not given) | – | · | ·
CCOc1ccc(CCNC(=O)c2cc3ccccc3n2CCN2CCOCC2)cc1OCC | – | · | ·
Nc1ccn(CC(CO)OCP(=O)(O)O)c(=O)n1 (stereo not given) | – | · | ·
O=C1OC(c2ccc(O)c(S(=O)(=O)O)c2)(c2ccc(O)c(S(=O)(=O)O)c2)c2c(Br)c(Br)c(Br)c(Br)c21 | 79µM | – | –
O=C(Nc1ccc2c(c1)OCCO2)c1cccn(Cc2cccc(F)c2)c1=O | – | – | –
CC1CCCC(=O)CCC/C=C/c2cc(O)cc(O)c2C(=O)O1 (stereo not given) | 7.9µM | · | · | NNMT counter=?
C/C=C(/C)C(=O)O[C@H]1[C@@H]2[C@H](C)C(=O)O[C@@H]2C[C@@H](C)[C@@H]2C=CC(=O)[C@]21C | – | · | ·
CC(N[C@H]1C[C@@H]1c1ccccc1)c1ccc2c(c1)OCCO2 (stereo not given in full) | – | · | ·
Nc1c(C(=O)Nc2ccc(OC(F)(F)F)cc2)sc2nc3c(cc12)N1CCC3CC1 | – | – | 7.9µM
CN1C(=O)N(c2ccc(C#N)c(C(F)(F)F)c2)C(=O)[C@]1(CO)c1ccccc1 | – | · | ·
Cc1c(P(=S)(c2ccccc2)c2ccccc2)c2ccccc2n1C | – | · | ·
C[C@]12CC[C@H]3[C@@H](CCC4=CC(=O)CC[C@@H]43)[C@@H]1CC[C@@H]2O | ? | – | –
C[C@@]12OC(=O)[C@]1([C@@H](O)[C@@H]1C=CCCC1)NC(=O)[C@@H]2CCCl | – | · | ·
CCOC(=O)c1c(C(C#N)=CN)c2ccc(Cl)c(Cl)c2n1C | 79µM | – | –
O=C(Nc1nc2ccccc2s1)c1cccn(Cc2ccccc2)c1=O | – | – | ?
Cc1c(C(c2ccc(F)cc2)c2c(O)c3ccccc3oc2=O)c(=O)n(-c2ccccc2)n1C (stereo not given) | – | – | –
C=CC(C)(O)CC/C=C(\C)C(=O)O[C@H]1[C@H](O)[C@@H](CO)O[C@@H](OC(=O)[C@]23CCC(C)(C)CC2C2=CCC4[C@@]5(C)CC[C@H](O[C@@H]6O[C@H](CO[C@@H]7OC[C@H](O)[C@H](O)[C@H]7O[C@@H]7OC[C@@H](O)[C@H](O)[C@H]7O)[C@@H](O)[C@H](O)[C@H]6O)C(C)(C)C5CC[C@@]4(C)[C@]2(C)CC3)[C@@H]1OC1OC(C)C(O[C@@H]2OC[C@@H](O)[C@H](O[C@@H]3OC[C@@H](O)[C@H](O)[C@H]3O)[C@H]2O)C(O)C1O (stereo not given in full) | –[6.45 µM] | · | ·
CC(=O)O[C@H]1C(=O)[C@]2(C)C(O)C[C@H]3OC[C@@]3(OC(C)=O)[C@H]2[C@H](OC(=O)c2ccccc2)[C@]2(O)C[C@H](O)C(C)=C1C2(C)C (stereo not given in full) | –[12.6 µM] | · | ·
Nc1ccccc1 | 20µM | – | –
COC(=O)[C@@]1(C)C(=O)C=C[C@]2(C)c3c(O)cc(C(C)C)cc3[C@H](O)[C@@H](OC(C)=O)C12 (stereo not given in full) | – | · | ·
CCOC(=O)c1ccc(NC(=O)c2cccn(Cc3ccc(C)cc3)c2=O)cc1 | – | – | –
COC[C@]12CN(C)C3C4[C@H](OC)[C@H]1C3(C(OC)C[C@H]2O)[C@H]1C[C@@]2(O)[C@H](OC(=O)c3ccccc3)[C@@H]1[C@]4(O)[C@@H](O)[C@@H]2OC (stereo not given in full) | – | · | ·
SMILES | NTMT1 inhibitor | HTT-AS promoter | HTT promoter inh | others
Nc1ccc(N)cc1 | ? | – | –
Oc1ccc2c3c1O[C@H]1[C@H](N(CCCl)CCCl)CC[C@@]4(O)[C@@H](C2)N(CC2CC2)CC[C@]314 | –[12.6 µM] | · | ·
C[C@]12CC[C@@H]3c4ccc(OC(=O)N(CCCl)CCCl)cc4CC[C@H]3[C@@H]1CC[C@@H]2O | 22µM | – | –
CC(=O)c1ccc(NC(=O)c2sc3nc4c(cc3c2N)N2CCC4CC2)cc1 | – | – | –
CC[C@]1(O)CC[C@H]2[C@@H]3CCC4=CCCC[C@@H]4[C@H]3CC[C@@]21C | 13µM | – | –
Cc1ccccc1Cn1cccc(C(=O)Nc2nc3ccccc3s2)c1=O | – | – | 0.32µM
CC1CCCC(O)CCC/C=C/c2cc(O)cc(O)c2C(=O)O1 (stereo not given) | – | · | ·
CC1Oc2cc3c(-c4c(O)cc(O)c5c(O)c6c(cc45)OC(C)C(C)C6=O)c(O)cc(O)c3c(O)c2C(=O)C1C (stereo not given) | 18µM | · | ·
COc1ccc2[nH]c(-c3ccccc3)c(CCN(C)C)c2c1 | – | · | ·
CCCCN1[C@@H]2CC[C@H]1CC(OC(c1ccc(F)cc1)c1ccc(F)cc1)C2 (stereo not given in full) | – | · | ·
CC[C@H]1C[C@H]2[C@@H]3CCC4=CC(=O)CC[C@@H]4[C@H]3CC[C@]2(C)[C@H]1O | ? | – | –
Cc1cccc(Cn2cccc(C(=O)Nc3ccc(F)cc3F)c2=O)c1 | – | – | 28µM
CCOC(=O)c1ccc(NC(=O)c2cccn(Cc3ccccc3F)c2=O)cc1 | – | – | 1.4µM
Cc1c(P(=S)(c2ccccc2)c2ccccc2)[n+]2ccccc2n1C | 16µM! | · | ·
COc1ccc(C23CCC(=O)C=C2N(C)CC3)cc1OC (stereo not given) | – | · | ·
O=c1oc2ccccc2c(O)c1C(CC(O)c1ccc(-c2ccc(Br)cc2)cc1)c1ccccc1 (stereo not given) | 89µM | – | –
Cc1ccc([N+](=O)[O-])[c]2c1[O][Hg]2 | 0.89µM | – | ?
